Calls of active or inactive are those of the source.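 How the source made its calls, unless noted: active means fluorescence slope higher than the sample average by over 3 SD (cut at about -0.22 in these data, passing the limit was not always enough); inactive means the rest.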
target: Voltage-gated potassium channel subunit beta-2 (Rattus norvegicus) (UniProt P62483); experiment: KvBeta enzyme negative modulators, primary screen, biochemical, NADPH fluorescence (AID 622); conditions: recombinant KvBeta, 4-cyanobenzaldehyde reduction, at 10 µM, hits give high values;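 further: slope of raw intensity against log time taken from 70 to 1610 s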
Sequence (P62483 whole entry, looked up): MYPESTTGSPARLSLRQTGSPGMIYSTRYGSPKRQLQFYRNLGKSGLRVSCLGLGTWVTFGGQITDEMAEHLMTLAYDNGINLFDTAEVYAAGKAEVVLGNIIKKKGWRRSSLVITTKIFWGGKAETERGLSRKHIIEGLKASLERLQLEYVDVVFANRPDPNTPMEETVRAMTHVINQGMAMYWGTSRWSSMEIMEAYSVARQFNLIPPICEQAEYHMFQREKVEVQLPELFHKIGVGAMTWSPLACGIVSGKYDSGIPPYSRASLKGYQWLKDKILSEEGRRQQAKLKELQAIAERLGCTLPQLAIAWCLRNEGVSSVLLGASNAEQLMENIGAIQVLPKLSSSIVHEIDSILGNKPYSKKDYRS

Fluorescence slope, inactive:
Cc1ccc(-c2nnn(CC(=O)NC3CC4CCC3C4)n2)cc1 (stereo not given) -0.563
CCOc1cc2[nH]c(=O)n(CCCCC(=O)N3CCCCCC3)c(=O)c2cc1OCC -0.437
Cc1ccc(C(C)C)c(OCc2nnc(SCC(=O)Nc3ncc(C)s3)n2C)c1 -0.545
COc1cccc(-n2c(SCC(=O)OC(C)C)nnc2-c2cccnc2)c1 -0.459
COCCn1c(SCC(=O)Nc2nnc(C)s2)nnc1-c1c[nH]c2ccccc12 -0.505
CCOC(=O)c1[nH]cc(-c2ccccc2)c1N1CCOCC1 -0.541
CC(C)OP(=O)(c1ccc(N(C)C)cc1)C(O)c1ccccc1F (stereo not given) -0.541
O=C(CSc1nnc(Cn2cnc3ccccc32)o1)c1ccccc1 -0.464
N#Cc1c(NC(=O)COC(=O)C2CC3C=CC2C3)oc(-c2ccccc2)c1-c1ccccc1 (stereo not given) -0.399
O=C(NCc1ccccc1)N1CCn2c(nc3ccccc32)C1 -0.413
CCCCn1c(SCc2cccnc2)nc2c1c(=O)n(C)c(=O)n2C -0.511
CCOC(=O)c1[nH]c2ccccc2c1NC(=O)c1ccco1 -0.332
CC(C(=O)NCCCN1CCOCC1)n1cccc1C(=O)c1ccccc1 (stereo not given) -0.549
COc1ccccc1NS(=O)(=O)c1ccc(NC(=O)c2nc3ncccn3n2)cc1 -0.571
CCCCCCC(=O)c1c(C)[nH]c(C(=O)OCC)c1C -0.517
O=C1CS/C(=N\C(=O)N2c3ccccc3Sc3ccccc32)N1 -0.523
COc1ccc2c(c1)CCc1c(C(=O)N3CCCc4ccccc43)noc1-2 -0.459
O=C(c1ccc(Cl)cc1)N(Cc1cccs1)C1CCS(=O)(=O)C1 (stereo not given) -0.555
c1nnc(NC2=NCCCCC2)s1 -0.346
Cc1cncn1CCc1nc2c3ccccc3nc(=S)n2[nH]1 -0.432
Cc1ccc(S(=O)(=O)Cc2ccc(C(=O)NCc3ccc4c(c3)OCO4)o2)cc1 -0.454
Cn1cnnc1SCC(=O)Nc1sc2c(c1C#N)CCCCC2 -0.499
O=C(O)c1[nH]nc2c1COc1ccccc1-2 -0.551
CC1(C)CC(=O)c2cc(OCC(=O)NCCCN3CCN(c4ccccc4F)CC3)ccc2O1 -0.366
COCCn1c(=O)[nH]c2cc(C(=O)NCCCN3CCN(c4ccc(F)cc4)CC3)ccc2c1=O -0.472
O=C(COC(=O)C1(c2ccccc2F)CCCC1)NC1CCS(=O)(=O)C1 (stereo not given) -0.578
COc1cc(OC)c(C(=O)Nc2ccc(N(C)C)cc2)cc1OC -0.448
CCOC(=O)Nc1cc(OCC)c(NC(=O)C2CC2)cc1OCC -0.439
CCOC(=O)c1sc(N2C(=O)C(O)=C(C(=O)c3ccco3)C2c2ccccc2)nc1C (stereo not given) -0.37
O=c1oc(-c2ccco2)nc2ccccc12 -0.559
COc1cccc(OC)c1C(=O)Nc1ccccc1N1CCCC1 -0.474
Cc1ccccc1Cn1nc(C)c(NC(=O)c2noc3c2CCCC3)c1C -0.571
Cc1ccc(C(=O)C2COC(=O)C2)cc1 (stereo not given) -0.579
COc1ccc(S(=O)(=O)n2ccnc2)c2cccnc12 -0.358
CCOC(=O)c1ccc(-c2c(C(=O)OCC)oc3cc(O)c(CC)cc3c2=O)o1 -0.602
COc1cc(NC(=O)c2cc(OC)c(OC)c(OC)c2)c(OC)cc1NC(=O)CN1CCCCC1 -0.309
CCCCC(CC)C(=O)Nc1ccc(Cl)cn1 (stereo not given) -0.377
O=C(/C=N/O)Nc1cccnc1 -0.552
c1ccc2c(c1)Cn1c-2nc2ccccc21 -0.349
O=c1cc(COn2nnc3ccc(C(F)(F)F)cc32)nc2sccn12 -0.478

target: Voltage-gated potassium channel subunit beta-2 (Rattus norvegicus) (UniProt P62483); experiment: KvBeta positive modulators, primary screen, biochemical, NADPH fluorescence (AID 623;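 active means NADPH fluorescence slope more negative than the mean of all samples by about 3 SD, 99.7% confidence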;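 further: fluorescence intensity change per second fitted from 20 to 320 s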); conditions: Recombinant KvBeta, NADPH fluorescence decrease slope, 10 min; at 10 µM; hits give low values

NADPH fluorescence slope, inactive:
Cc1ccc(-c2nnn(CC(=O)NC3CC4CCC3C4)n2)cc1 (stereo not given) -4.4e-05
CCOc1cc2[nH]c(=O)n(CCCCC(=O)N3CCCCCC3)c(=O)c2cc1OCC -0.00041
Cc1ccc(C(C)C)c(OCc2nnc(SCC(=O)Nc3ncc(C)s3)n2C)c1 -3.2e-05
COc1cccc(-n2c(SCC(=O)OC(C)C)nnc2-c2cccnc2)c1 -4.2e-05
COCCn1c(SCC(=O)Nc2nnc(C)s2)nnc1-c1c[nH]c2ccccc12 -0.00026
CCOC(=O)c1[nH]cc(-c2ccccc2)c1N1CCOCC1 -4.5e-05
CC(C)OP(=O)(c1ccc(N(C)C)cc1)C(O)c1ccccc1F (stereo not given) -5.1e-05
O=C(CSc1nnc(Cn2cnc3ccccc32)o1)c1ccccc1 -3.7e-05
N#Cc1c(NC(=O)COC(=O)C2CC3C=CC2C3)oc(-c2ccccc2)c1-c1ccccc1 (stereo not given) -0.000409
O=C(NCc1ccccc1)N1CCn2c(nc3ccccc32)C1 -2.6e-05
CCCCn1c(SCc2cccnc2)nc2c1c(=O)n(C)c(=O)n2C -3.3e-05
CCOC(=O)c1[nH]c2ccccc2c1NC(=O)c1ccco1 -6.5e-05
CC(C(=O)NCCCN1CCOCC1)n1cccc1C(=O)c1ccccc1 (stereo not given) -3.4e-05
COc1ccccc1NS(=O)(=O)c1ccc(NC(=O)c2nc3ncccn3n2)cc1 -7.6e-05
CCCCCCC(=O)c1c(C)[nH]c(C(=O)OCC)c1C -2.8e-05
O=C1CS/C(=N\C(=O)N2c3ccccc3Sc3ccccc32)N1 -5.6e-05
COc1ccc2c(c1)CCc1c(C(=O)N3CCCc4ccccc43)noc1-2 -0.000351
O=C(c1ccc(Cl)cc1)N(Cc1cccs1)C1CCS(=O)(=O)C1 (stereo not given) -9.2e-05
c1nnc(NC2=NCCCCC2)s1 -1.1e-05
Cc1cncn1CCc1nc2c3ccccc3nc(=S)n2[nH]1 1.4e-06
Cc1ccc(S(=O)(=O)Cc2ccc(C(=O)NCc3ccc4c(c3)OCO4)o2)cc1 -9.9e-06
Cn1cnnc1SCC(=O)Nc1sc2c(c1C#N)CCCCC2 0.000104
O=C(O)c1[nH]nc2c1COc1ccccc1-2 -0.000118
CC1(C)CC(=O)c2cc(OCC(=O)NCCCN3CCN(c4ccccc4F)CC3)ccc2O1 3e-05
COCCn1c(=O)[nH]c2cc(C(=O)NCCCN3CCN(c4ccc(F)cc4)CC3)ccc2c1=O -3.1e-05
O=C(COC(=O)C1(c2ccccc2F)CCCC1)NC1CCS(=O)(=O)C1 (stereo not given) -7.2e-06
COc1cc(OC)c(C(=O)Nc2ccc(N(C)C)cc2)cc1OC -4.1e-05
CCOC(=O)Nc1cc(OCC)c(NC(=O)C2CC2)cc1OCC -4.7e-05
CCOC(=O)c1sc(N2C(=O)C(O)=C(C(=O)c3ccco3)C2c2ccccc2)nc1C (stereo not given) -5.7e-05
O=c1oc(-c2ccco2)nc2ccccc12 -4.2e-05
COc1cccc(OC)c1C(=O)Nc1ccccc1N1CCCC1 -5.8e-05
Cc1ccccc1Cn1nc(C)c(NC(=O)c2noc3c2CCCC3)c1C -2.7e-05
Cc1ccc(C(=O)C2COC(=O)C2)cc1 (stereo not given) -2.8e-05
COc1ccc(S(=O)(=O)n2ccnc2)c2cccnc12 7.3e-05
CCOC(=O)c1ccc(-c2c(C(=O)OCC)oc3cc(O)c(CC)cc3c2=O)o1 -2.5e-05
COc1cc(NC(=O)c2cc(OC)c(OC)c(OC)c2)c(OC)cc1NC(=O)CN1CCCCC1 -3.3e-05
CCCCC(CC)C(=O)Nc1ccc(Cl)cn1 (stereo not given) -7.8e-05
O=C(/C=N/O)Nc1cccnc1 -2.2e-05
c1ccc2c(c1)Cn1c-2nc2ccccc21 -6.3e-05
O=c1cc(COn2nnc3ccc(C(F)(F)F)cc32)nc2sccn12 3.2e-05
